Screening results from PubChem BioAssay.
rCAG binder: r(CAG) repeat RNA binding. TO-PRO-1 dye displacement fluorescence. AID 651821. actives 1.3% (n = 370,000). inhibition, % at 3 µM;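 active means inhibition above the plate cutoff, the mean of all test compounds on that plate plus 3 SD, cut at about 35% in these data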;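 further: 0% = DMSO alone and 100% = 100 µM mitoxantrone as full dye displacement; higher means more dye released from RNA so lower well fluorescence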
ADAM10 inh: inhibits human ADAM10. recombinant ADAM10, EDANS/DABCYL FRET peptide cleavage, 3 h. inhibition, % at 7 µM. actives 0.62% (n = 370,000). AID 720582;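 active means inhibition above a per-campaign cutoff equal to the mean of compounds falling between control-based bounds plus 3 SD, cut at about 20% in these data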;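 further: 0% = DMSO wells while the 100% control is not disclosed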
KLK7 zymogen act: activators of human kallikrein-7 zymogen. purified proKLK7, EDANS-DABCYL substrate fluorescence; 100% is mature enzyme control, 0% vehicle. AID 652039. actives 0.9% (n = 370,000). activation, % at 7 µM;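 active means activation above the mean of all tested compounds plus 3 SD, computed per campaign excluding outliers beyond control limits, cut at about 13% in these data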
ADAM17 inh: inhibitors of human ADAM17. P78536. recombinant ADAM17, EDANS/DABCYL FRET peptide cleavage. inhibition, % at 6.95 µM. actives 0.83% (n = 370,000);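 active means inhibition above the mean of compounds lying between control limits plus 3 SD, set per campaign, cut at about 8.5% in these data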;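 further: 0% = DMSO-only wells as the low control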
NR3A LBD binder: NR3A (human) ligand-binding domain modulation; NR3A LBD differential scanning fluorimetry, Tm shift; 0% = protein alone, 100% = glycine-bound protein; Tm shift relative to glycine control, % at 25 µM; actives 2.5% (n = 340,000); AID 1259313;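 active means melting temperature shift of at least 10% of the positive control shift, at one fixed dose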
AHR act: activators of human aryl hydrocarbon receptor; P35869; AHR-responsive luciferase reporter cells, luminescence; activation, % at 5 µM; actives 2.5% (n = 320,000); in the data active means activation above about 47%;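 further: 0% = vehicle wells and 100% = reference agonist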
AHR act cf: human AHR activation, confirmation. shares compounds with AHR act. human cells, AHR-responsive luciferase reporter, luminescence. activation, % at 9 µM. actives 87% (n = 2,300). AID 2845; in the data active means activation above about 49%;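 further: HepG2 hepatoma cells carrying a DRE-driven firefly luciferase reporter; 0% = vehicle wells and 100% = reference agonist wells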
PXR counter: PXR activation, counter-screen for AHR activators. shares compounds with AHR act. cell-based PXR reporter, luciferase luminescence. activation, % at 11.6 µM. actives 88% (n = 2,300). AID 434939; in the data active means activation above about 11%;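 further: human hepatoma DPX-2 cells expressing full-length human PXR; 0% = DMSO and 100% = reference agonist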
Target sequence (O75469 whole entry, looked up): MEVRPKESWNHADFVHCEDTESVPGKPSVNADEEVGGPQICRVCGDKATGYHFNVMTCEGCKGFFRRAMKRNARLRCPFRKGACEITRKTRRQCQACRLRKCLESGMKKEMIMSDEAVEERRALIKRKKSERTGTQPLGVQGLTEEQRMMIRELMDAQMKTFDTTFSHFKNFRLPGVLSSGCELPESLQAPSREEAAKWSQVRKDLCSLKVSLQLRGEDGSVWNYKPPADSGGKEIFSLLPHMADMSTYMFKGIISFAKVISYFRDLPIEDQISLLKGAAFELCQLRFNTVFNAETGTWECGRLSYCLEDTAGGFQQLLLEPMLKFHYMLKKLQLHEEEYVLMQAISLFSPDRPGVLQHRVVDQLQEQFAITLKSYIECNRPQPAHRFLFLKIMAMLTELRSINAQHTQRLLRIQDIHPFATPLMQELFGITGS
The depositor's hits bear a star; x = not tested or not shown. This is a sample that favours compounds with a hit; in the whole collection about 7% have one here.

SMILES	rCAG binder	ADAM10 inh	KLK7 zymogen act	ADAM17 inh	NR3A LBD binder	AHR act	AHR act cf	PXR counter
CCOC(=O)[C@]12CCC=C1N(Cc1ccccc1)C(=O)[C@H](CC(=O)NCCC(C)C)C2	0.7	-10.0	-0.2	-4.6	x	x	x	x
Cn1nnnc1SCC(=O)Nc1ccc2c(c1)OCO2	-0.9	-6.6	0.5	-0.5	0.2	103.0*	114.8*	16.5*
CC(C)NC(=O)CN1CCN(Cc2nc(C(c3ccccc3)c3ccccc3)no2)CC1	-6.5	3.0	0.8	-2.7	-1.6	-0.2	x	x
COC(=O)C1CN(Cc2cn(CCC3OCCO3)nn2)CCS(=O)(=O)N1Cc1ccc(F)cc1 (stereo not given)	0.3	-8.6	-0.7	-5.5	x	x	x	x
O=C(Nc1cccnc1)c1ccccc1NS(=O)(=O)c1ccc(F)cc1	27.4	-28.4	-0.4	-15.3	-7.0	6.9	x	x
COc1ccc(Br)cc1C(=O)Nc1cc(C)cc(C)c1	1.6	7.5	0.3	3.1	3.0	113.4*	100.3*	18.2*
Cc1ccc(N=Cc2nc(-c3ccc(C)cc3)oc2O)cc1	2.1	2.6	-4.9	1.3	-1.3	x	x	x
COc1ccc(/C=C2/CN(Cc3ccc(OC)cc3OC)C3=NC(c4ccc5ccccc5c4)CC(=O)N32)cc1 (stereo not given)	x	-43.9	x	-7.7	x	x	x	x
CCCCNC(=O)C[C@@H]1C(=O)N(CCc2ccc(Cl)cc2)/C2=C/CCCCC[C@@]21C(=O)OCC	1.0	9.2	0.1	4.5	x	x	x	x
CCOc1ccc(NC(=O)c2cc3ccccc3cc2OC)cc1	6.0	5.2	-4.0	1.8	32.0*	82.8*	90.5*	x
CC(=O)N1N=C2c3ccccc3CCC2C1c1ccc(F)cc1 (stereo not given)	-6.9	2.7	1.0	-0.8	0.9	98.9*	107.7*	28.7*
CCc1ccc(-c2csc(-c3c[nH]c4ccccc34)n2)cc1	18.8	0.6	-4.2	2.7	38.7*	87.1*	123.7*	28.8*
CCCN1C(=O)c2cc(C(=O)Nc3ccccc3OC)ccc2C1Nc1ccccc1OC (stereo not given)	2.3	-2.2	0.1	-3.4	-0.9	94.3*	65.4*	72.2*
CC(C)(C)c1cnnn1-c1ccc(/C=N/Nc2ccc([N+](=O)[O-])cc2)cc1	3.9	-7.8	0.0	-1.7	-0.1	82.5*	55.1*	35.1*
COc1ccc(/C=C/C(=O)O)cc1Cl	-2.1	1.2	0.7	-4.3	-1.3	-0.5	x	x
COc1ccccc1-c1nnc(NC(=O)C(C)C)s1	-6.0	-23.6	0.3	-8.0	-5.3	84.3*	123.5*	16.2*
CCOc1cc(N)c(Cl)cc1C(=O)NCC1CN(Cc2ccc(F)cc2)CCO1 (stereo not given)	1.2	5.2	0.3	-1.7	0.6	90.3*	63.2*	180.8*
COc1ccc(NC(=O)CN(c2ccc(OC)cc2)S(=O)(=O)c2c(C)nn(C)c2C)cc1	-1.5	-5.5	0.0	2.3	0.0	3.0	x	x
COc1ccc(-n2cccc2/C=C2\C(=N)N3N=C(C(C)C)SC3=NC2=O)cc1	28.2	0.1	0.5	0.2	-8.6	10.9	x	x
Brc1cccc(-c2nnc(SCc3nc4ccccc4[nH]3)o2)c1	-2.5	-28.4	0.1	-5.7	-10.6	92.0*	42.0	29.3*
O=C(N/N=C/C1CC2CCC1C2)c1c[nH]c2ccccc12 (stereo not given)	6.0	3.5	0.3	0.8	-16.1	86.8*	18.9	5.1
C#CCn1c2ccccc2c2nc3ccccc3nc21	-1.6	-14.6	0.7	-9.9	-2.7	88.3*	191.2*	49.2*
CO[C@H]([C@H](C)/C=C/N(C)C=O)[C@@H](C)C(=O)CC[C@H](C)[C@H](O)[C@H](C)[C@H]1OC(=O)/C=C/C(C)=C/C[C@H](O)C[C@@H]2C=CC[C@@H](C[C@H](OC)[C@@]3(CO3)[C@@H](OC)C[C@@H](OC)[C@@H]1C)O2	x	-1.7	x	-2.7	x	x	x	x
CCOC(=O)N1CC=C2C(C#N)=C(N)C(C#N)(C#N)[C@H](c3ccsc3)[C@H]2C1	4.2	-135.1	8.0	-42.8	-1.2	7.6	x	x
COc1ccccc1/C=C1\SC(=S)N(CCC(=O)Nc2cc(C)on2)C1=O	5.5	-7.5	0.4	-0.7	-5.2	-3.6	x	x
CC(=O)N1N=C2/C(=C/c3ccccc3)CCCC2C1c1ccccc1 (stereo not given)	-4.6	-10.0	0.7	-3.8	-2.1	100.5*	86.9*	100.6*
